# Measured values as given in PMC11062922 (Nature Chemical Biology, 2023).
# Like-named read-outs stand apart in the source and are kept apart here.
# Tests used:
# Parameters in all cases: species or system human, MV4-11 + K-562 + COLO205 + SK-N-BE2 + OVCAR-8
# [1] = tested on: T1, DJA1; settings: read-out: apparent Kd, compound concentrations: 100 nM and 1000 nM (sheet 'Samples'), n = 1
# T1 construct: gene DNAJA1
# [2] = tested on: EPHB6; settings: read-out: apparent Kd, n = 1
# [3] = tested on: PIK3CD; settings: read-out: apparent Kd, n = 1
# [4] = tested on: JAK2; settings: read-out: apparent Kd, n = 1
# [5] = tested on: MAPKAPK2; settings: read-out: apparent Kd, n = 1
# [6] = tested on: CDK17; settings: read-out: apparent Kd, n = 1
# [7] = tested on: PRKD2; settings: read-out: apparent Kd, n = 1
# [8] = tested on: PRKD3; settings: read-out: apparent Kd, n = 1
# [9] = tested on: AKT1; settings: read-out: apparent Kd, n = 1
# [10] = tested on: MAP2K1; settings: read-out: apparent Kd, compound concentrations: 100 nM and 1000 nM (sheet 'Samples'), n = 1
# [11] = tested on: DDR2; settings: read-out: apparent Kd; compound concentrations:100 nM and 1000 nM (sheet 'Samples'); n = 1
# [12] = tested on: NQO1; settings: read-out: apparent Kd, n = 1
# [13] = tested on: TGFBR1; settings: read-out: apparent Kd; compound concentrations:100 nM and 1000 nM (sheet 'Samples'); n = 1
# [14] = tested on: BMPR1B; settings: read-out: apparent Kd, n = 1
# [15] = tested on: EPHB1; settings: read-out: apparent Kd; compound concentrations:100 nM and 1000 nM (sheet 'Samples'); n = 1
# [16] = tested on: FN3KRP; settings: read-out: apparent Kd, compound concentrations: 100 nM and 1000 nM (sheet 'Samples'), n = 1
# [17] = tested on: PDXK; settings: read-out: apparent Kd, compound concentrations: 100 nM and 1000 nM (sheet 'Samples'), n = 1
# [18] = tested on: GSK3A; settings: read-out: apparent Kd; compound concentrations: 100 nM and 1000 nM (sheet 'Samples'), CATDS: 0.11270550310053699; n = 1
# [19] = compound concentrations:100 nM and 1000 nM (sheet 'Samples')
compound,measurement,setting,value
Nc1ncc(-c2cn[nH]c2)c2scc(-c3ccc4c(c3)CCN4C(=O)Cc3ccccc3)c12 [GSK2593067A],potency estimated from few doses,[1]; CATDS: 0.221714333862437,118 nM
same,potency estimated from few doses,"[2]; compound concentrations: 100 nM and 1000 nM (sheet 'Samples'), CATDS: 9.2316879629761303E-2",522 nM
same,potency estimated from few doses,"[3]; compound concentrations: 100 nM and 1000 nM (sheet 'Samples'), CATDS: 0.15776824540953199",196 nM
Cc1cc(O)cc(C)c1/C=C/c1cncc(-c2nn[nH]n2)c1.Cl [GW441806A],potency estimated from few doses,"[2]; compound concentrations: 100 nM and 1000 nM (sheet 'Samples'), CATDS: 4.3077369875392603E-2",1670 nM
same,potency estimated from few doses,"[4]; compound concentrations: 100 nM and 1000 nM (sheet 'Samples'), CATDS: 7.0798034106367105E-2",387 nM
CS(=O)(=O)Cc1ccc(Nc2nccc(-c3c(-c4cccc(NC(=O)c5c(F)cccc5F)c4)nn4ccccc34)n2)cc1 [GSK323543A],potency estimated from few doses,"[5]; compound concentrations: 100 nM and 1000 nM (sheet 'Samples'), CATDS: 7.72685747843148E-2",870 nM
CC(=O)N1CCN(c2ccc(Nc3nccc(-c4sc(C(C)C)nc4-c4cccc(NS(=O)(=O)c5cccc(Cl)c5)c4)n3)cn2)CC1 [GSK1660437A],potency estimated from few doses,"[6]; compound concentrations: 100 nM and 1000 nM (sheet 'Samples'), CATDS: 5.6429200744427303E-2",643 nM
same,potency estimated from few doses,[1]; CATDS: 3.8253703176693299E-2,1690 nM
same,potency estimated from few doses,"[7]; compound concentrations: 100 nM and 1000 nM (sheet 'Samples'), CATDS: 5.4931765235902902E-2",680 nM
same,potency estimated from few doses,"[8]; compound concentrations: 100 nM and 1000 nM (sheet 'Samples'), CATDS: 4.4377312299456101E-2",1110 nM
COc1ccc(-c2nc3n(c2-c2ccncc2)CCC3)cc1.COc1ccc(-c2nc3n(c2-c2ccncc2)CCC3)cc1.O=S(=O)(O)O.O=S(=O)(O)O [SKF-104493-B2],potency estimated from few doses,"[9]; compound concentrations: 100 nM and 1000 nM (sheet 'Samples'), CATDS: 9.7335035775878098E-2",2500 nM
same,potency estimated from few doses,[10]; CATDS: 9.8642022165156204E-2,2400 nM
same,potency estimated from few doses,"[5]; compound concentrations: 100 nM and 1000 nM (sheet 'Samples'), CATDS: 0.15746092707453499",867 nM
CN1CCN(c2ccc(Nc3nc(N)c(C(=O)c4ccc5c(c4)OCCO5)s3)cc2)CC1 [RO0505124-000],potency estimated from few doses,"[4]; compound concentrations: 100 nM and 1000 nM (sheet 'Samples'), CATDS: 0.61009142123011895",50.1 nM
O=S(=O)(CCOCc1ccc(-c2ccc3ncnc(Nc4ccc(OCc5cccc(F)c5)c(Cl)c4)c3c2)o1)c1ccccc1 [GW615311X],potency estimated from few doses,"[6]; compound concentrations: 100 nM and 1000 nM (sheet 'Samples'), CATDS: 2.3617209164995101E-2",2010 nM
same,potency estimated from few doses,"[3]; compound concentrations: 100 nM and 1000 nM (sheet 'Samples'), CATDS: 0.10575353255485199",176 nM
Fc1ccc(-c2c(-c3ccncc3)[nH]c3nccnc23)cc1 [RO1155697-000],potency estimated from few doses,[11],886 nM
same,potency estimated from few doses,[12]; [19],1590 nM
same,potency estimated from few doses,[7]; [19],962 nM
same,potency estimated from few doses,[13],1950 nM
COc1cccc(-c2c[nH]c3c(N/N=C/c4ccncc4)ncnc23)c1 [GW814408X],potency estimated from few doses,[14]; [19],612 nM
N#Cc1cccc(Nc2nccc(-c3cnn4ncccc34)n2)c1 [GW778894X],potency estimated from few doses,[6]; [19],44.8 nM
Nc1nc(N)c2nc(-c3ccccc3)[nH]c2n1 [SKF-12778],potency estimated from few doses,[9]; [19],1480 nM
same,potency estimated from few doses,[4]; [19],66.2 nM
CNc1nccc(-c2c(-c3ccc(F)cc3)ncn2C2CCN(C)CC2)n1 [SB-222903],potency estimated from few doses,[11],625 nM
same,potency estimated from few doses,[5]; [19],49 nM
Cl.Cn1c(=O)c(Cc2ccc(F)cc2F)cc2cnc(NC3CCOCC3)nc21 [RO3308757-001],potency estimated from few doses,[15],541 nM
same,potency estimated from few doses,[5]; [19],669 nM
Cn1cc(-c2cnc(N)c3c(-c4ccc5c(c4)CCN5C(=O)Cc4ccccc4)csc23)cn1 [GSK2593074A],potency estimated from few doses,[2]; [19],151 nM
CC(C)c1nc(-c2ccc(F)c(NS(=O)(=O)c3c(F)cccc3F)c2)c(-c2ccnc(Nc3ccc(N4CCOCC4)nc3)n2)s1 [GSK1804250A],potency estimated from few doses,[2]; [19],738 nM
same,potency estimated from few doses,[7]; [19],232 nM
same,potency estimated from few doses,[8]; [19],510 nM
COc1cc2ncn(-c3cc(OCCCc4ccccc4)c(C(N)=O)s3)c2cc1OC [GSK205189A],potency estimated from few doses,[15],958 nM
COc1cc2ncn(-c3cc(OCc4ccncc4)c(C(N)=O)s3)c2cc1OC [GSK336313A],potency estimated from few doses,[12]; [19],1230 nM
CS(=O)(=O)c1ccc(-c2nc3n(c2-c2ccncc2)CCC3)cc1 [SKF-105942],potency estimated from few doses,[1]; CATDS: 0.12627731400414099,1700 nM
same,potency estimated from few doses,"[12]; compound concentrations: 100 nM and 1000 nM (sheet 'Samples'), CATDS: 0.13363559113377599",1480 nM
same,potency estimated from few doses,"[3]; compound concentrations: 100 nM and 1000 nM (sheet 'Samples'), CATDS: 0.51073942178012399",141 nM
COc1cccc(C2=C(c3cn(C)c4c(C)cccc34)C(=O)NC2=O)c1 [RO3301012-000],potency estimated from few doses,[16]; CATDS: 0.113294190935364,1300 nM
same,potency estimated from few doses,"[12]; compound concentrations: 100 nM and 1000 nM (sheet 'Samples'), CATDS: 0.106114123885474",1550 nM
same,potency estimated from few doses,[17]; CATDS: 9.7216683357623401E-2,2000 nM
COc1ccc(S(=O)(=O)NC2CCN(c3cc(C)nc(Nc4cccc(C#N)c4)n3)CC2)cc1.O=C(O)C(F)(F)F [GSK1653539A],potency estimated from few doses,[16]; CATDS: 0.40384988174316899,910 nM
Cc1ccc(NC(=O)c2ccc(Cl)cc2)cc1-c1ccc(C(=O)Nc2ccncc2)cc1 [GSK1398467A],potency estimated from few doses,[16]; CATDS: 0.20437737337719999,1180 nM
NC(=O)c1sc(-n2cnc3ccc(C(F)(F)F)cc32)cc1OCc1ccccc1Br [GW853606X],potency estimated from few doses,[4]; [19],419 nM
Cn1cc(C2=C(c3cn(CCCCCO)c4ccccc34)C(=O)NC2=O)c2ccccc21 [RO0318053-000],potency estimated from few doses,[16]; CATDS: 0.23703756302713999,69.9 nM
same,potency estimated from few doses,[18],467 nM
same,potency estimated from few doses,[17]; CATDS: 0.25573485461169798,60.4 nM
Clc1ccc(-c2nn3ncccc3c2-c2ccnc(Nc3ccccc3)n2)cc1 [GW829055X],potency estimated from few doses,"[9]; compound concentrations: 100 nM and 1000 nM (sheet 'Samples'), CATDS: 3.4502228955022099E-2",1670 nM
same,potency estimated from few doses,"[14]; compound concentrations: 100 nM and 1000 nM (sheet 'Samples'), CATDS: 9.3434375492385105E-2",264 nM
same,potency estimated from few doses,"[6]; compound concentrations: 100 nM and 1000 nM (sheet 'Samples'), CATDS: 3.0637739748937999E-2",2340 nM
same,potency estimated from few doses,[1]; CATDS: 4.1892877755586803E-2,1060 nM
same,potency estimated from few doses,[10]; CATDS: 0.148171076580532,138 nM
same,potency estimated from few doses,"[12]; compound concentrations: 100 nM and 1000 nM (sheet 'Samples'), CATDS: 4.2030828964441901E-2",1050 nM
Cc1ccc(-n2nc(C(C)(C)C)cc2NC(=O)Nc2ccc(OCCN3CCOCC3)cc2)cc1 [BIRB0876BS],potency estimated from few doses,[11],1140 nM
same,potency estimated from few doses,[4]; [19],748 nM
same,potency estimated from few doses,[3]; [19],9.61 nM
